# Test results published in ChEMBL document CHEMBL3988442, “University of Dundee, Small-Polar-MMV Screening Library” (2021).
# For part of these data: Measured potencies and affinities stand elsewhere.
# Assays:
# Parameters in all cases: scale not given: direction of the effect not stated beside the values
# [1] = molecular target: Protein translocase subunit SecA (Escherichia coli (strain K12)) (UniProt P10408); experiment: Assay to Identify E. coli SecA ATPase Inhibitors; type: functional; conditions: 30 µM
# Protein translocase subunit SecA (Escherichia coli (strain K12)), sequence (P10408 whole entry): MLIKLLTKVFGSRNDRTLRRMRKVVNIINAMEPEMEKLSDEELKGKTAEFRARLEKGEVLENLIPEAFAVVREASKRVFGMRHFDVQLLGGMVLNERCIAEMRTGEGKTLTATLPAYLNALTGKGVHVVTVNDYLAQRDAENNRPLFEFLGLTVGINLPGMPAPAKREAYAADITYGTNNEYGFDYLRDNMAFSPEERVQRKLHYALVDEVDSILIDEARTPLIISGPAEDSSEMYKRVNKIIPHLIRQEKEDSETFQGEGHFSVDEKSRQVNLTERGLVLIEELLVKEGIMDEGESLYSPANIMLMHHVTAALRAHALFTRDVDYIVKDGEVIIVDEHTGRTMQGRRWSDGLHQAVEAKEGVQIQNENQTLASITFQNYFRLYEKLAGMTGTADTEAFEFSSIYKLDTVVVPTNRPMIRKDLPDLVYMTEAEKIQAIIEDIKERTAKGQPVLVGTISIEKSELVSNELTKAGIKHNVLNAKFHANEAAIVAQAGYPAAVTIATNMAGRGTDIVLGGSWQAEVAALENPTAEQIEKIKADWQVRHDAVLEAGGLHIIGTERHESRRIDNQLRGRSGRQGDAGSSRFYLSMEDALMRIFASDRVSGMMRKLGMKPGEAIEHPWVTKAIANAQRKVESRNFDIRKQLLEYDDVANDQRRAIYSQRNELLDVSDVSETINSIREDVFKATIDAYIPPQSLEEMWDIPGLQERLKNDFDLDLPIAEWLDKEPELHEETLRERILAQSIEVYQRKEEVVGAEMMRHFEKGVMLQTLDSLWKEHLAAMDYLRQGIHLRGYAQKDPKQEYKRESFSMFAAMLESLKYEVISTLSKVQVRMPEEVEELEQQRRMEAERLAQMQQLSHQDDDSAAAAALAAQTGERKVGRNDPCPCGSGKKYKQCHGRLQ
# [2] = molecular target: T1, Ubiquitin-activating enzyme e1, putative (Leishmania donovani (strain BPK282A1)) (UniProt E9BSI1); experiment: Leishmania donovani Ubiquitin Activating Enzyme (LdE1); type: functional; conditions: 30 µM
# T1 sequence (whole entry): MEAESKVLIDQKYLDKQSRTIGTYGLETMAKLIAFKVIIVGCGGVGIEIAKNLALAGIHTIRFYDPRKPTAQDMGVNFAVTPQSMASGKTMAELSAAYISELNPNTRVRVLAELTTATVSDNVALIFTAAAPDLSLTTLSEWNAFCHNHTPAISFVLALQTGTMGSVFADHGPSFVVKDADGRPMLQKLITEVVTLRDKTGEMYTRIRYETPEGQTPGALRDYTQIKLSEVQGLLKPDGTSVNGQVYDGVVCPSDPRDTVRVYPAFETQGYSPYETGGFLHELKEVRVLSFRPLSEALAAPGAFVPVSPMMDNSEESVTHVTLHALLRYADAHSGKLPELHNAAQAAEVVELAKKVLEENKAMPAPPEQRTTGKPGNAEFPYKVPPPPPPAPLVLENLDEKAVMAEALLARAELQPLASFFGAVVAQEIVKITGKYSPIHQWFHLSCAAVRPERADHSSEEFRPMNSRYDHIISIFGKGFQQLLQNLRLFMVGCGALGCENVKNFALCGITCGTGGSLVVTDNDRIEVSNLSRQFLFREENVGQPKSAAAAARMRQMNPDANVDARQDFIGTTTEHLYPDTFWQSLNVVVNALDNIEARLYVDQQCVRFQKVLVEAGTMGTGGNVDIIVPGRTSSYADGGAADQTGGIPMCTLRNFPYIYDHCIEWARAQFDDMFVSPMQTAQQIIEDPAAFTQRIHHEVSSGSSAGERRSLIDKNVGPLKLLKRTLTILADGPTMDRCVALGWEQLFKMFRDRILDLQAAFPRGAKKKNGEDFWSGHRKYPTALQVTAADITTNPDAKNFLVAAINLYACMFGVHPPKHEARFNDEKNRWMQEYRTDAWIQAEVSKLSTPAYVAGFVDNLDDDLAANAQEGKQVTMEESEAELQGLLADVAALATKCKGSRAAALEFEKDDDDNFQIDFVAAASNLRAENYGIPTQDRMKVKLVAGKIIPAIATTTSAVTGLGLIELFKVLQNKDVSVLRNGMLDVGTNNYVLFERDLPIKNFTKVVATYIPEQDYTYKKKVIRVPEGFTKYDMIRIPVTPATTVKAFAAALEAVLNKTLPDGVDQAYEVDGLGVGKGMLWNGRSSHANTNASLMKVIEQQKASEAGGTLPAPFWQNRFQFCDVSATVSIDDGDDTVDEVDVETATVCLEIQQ
# [3] = molecular target: T2, Aspartate--tRNA(Asp/Asn) ligase (Mycobacterium tuberculosis (strain ATCC 25618 / H37Rv)) (UniProt P9WFW3); experiment: Assay for Asp RNA synthetase-1 from Mycobacterium tuberculosis; type: functional; conditions: 30 µM; also: in the data most compounds retested in dose-response had high values
# T2 sequence (whole entry): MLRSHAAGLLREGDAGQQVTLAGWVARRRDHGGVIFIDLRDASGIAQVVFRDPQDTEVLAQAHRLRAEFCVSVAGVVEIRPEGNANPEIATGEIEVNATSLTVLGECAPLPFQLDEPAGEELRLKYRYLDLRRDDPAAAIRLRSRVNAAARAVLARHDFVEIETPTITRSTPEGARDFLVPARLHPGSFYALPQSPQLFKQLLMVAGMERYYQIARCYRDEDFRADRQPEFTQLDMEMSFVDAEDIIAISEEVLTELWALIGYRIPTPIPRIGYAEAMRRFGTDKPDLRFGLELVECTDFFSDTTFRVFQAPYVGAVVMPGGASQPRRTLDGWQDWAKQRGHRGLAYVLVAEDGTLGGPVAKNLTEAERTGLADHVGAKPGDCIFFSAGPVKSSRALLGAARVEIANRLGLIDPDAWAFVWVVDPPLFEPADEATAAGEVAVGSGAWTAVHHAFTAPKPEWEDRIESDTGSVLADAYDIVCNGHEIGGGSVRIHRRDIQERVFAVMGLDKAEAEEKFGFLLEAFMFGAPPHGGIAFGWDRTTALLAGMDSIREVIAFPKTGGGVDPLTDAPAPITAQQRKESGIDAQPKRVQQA
# [4] = molecular target: AMP-activated protein kinase, AMPK (Homo sapiens) (UniProt P54646+O43741+P54619+Q9UGJ0+Q9Y478+Q13131+Q9UGI9); experiment: AMP-dependent Kinase enzyme assay. An in vitro enzyme assay that detects ADP turnover that is directly proportional to AMPK activity. This uses naive AMPK that is activated during the assay with MK-8722; type: functional; conditions: 30 µM
# [5] = molecular target: Sialic acid-binding Ig-like lectin 9 (Homo sapiens) (UniProt Q9Y336); experiment: Hs-Siglec9 ALPHAscreen SOP 20170721; conditions: 10 µM
# Sialic acid-binding Ig-like lectin 9 (Homo sapiens), sequence (Q9Y336 whole entry): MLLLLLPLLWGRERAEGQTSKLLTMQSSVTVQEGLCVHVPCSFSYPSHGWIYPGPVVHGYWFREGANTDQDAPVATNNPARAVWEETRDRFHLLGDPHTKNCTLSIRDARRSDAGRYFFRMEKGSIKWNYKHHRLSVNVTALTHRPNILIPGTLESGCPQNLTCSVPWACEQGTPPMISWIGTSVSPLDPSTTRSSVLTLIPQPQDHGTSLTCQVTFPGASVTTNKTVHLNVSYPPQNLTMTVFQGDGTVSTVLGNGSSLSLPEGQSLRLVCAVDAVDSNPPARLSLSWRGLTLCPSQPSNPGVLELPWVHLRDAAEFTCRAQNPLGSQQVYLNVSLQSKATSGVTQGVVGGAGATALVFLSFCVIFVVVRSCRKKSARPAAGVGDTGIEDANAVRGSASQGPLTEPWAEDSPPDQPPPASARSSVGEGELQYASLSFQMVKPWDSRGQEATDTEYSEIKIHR
# Trypanosoma cruzi = experiment: Trypanosoma cruzi phosphomannomutase and mannose-1-phosphate guanylyltransferase assay; type: functional; conditions: 10 µM
# [6] = molecular target: T3, Arginase-2, mitochondrial (Homo sapiens) (UniProt P78540); experiment: in vitro enzyme assay to detect the production of urea directly proportional to the activity of Arginase II; type: functional; conditions: 33.3 µM; also: in the data most compounds retested in dose-response had high values
# T3 sequence (whole entry): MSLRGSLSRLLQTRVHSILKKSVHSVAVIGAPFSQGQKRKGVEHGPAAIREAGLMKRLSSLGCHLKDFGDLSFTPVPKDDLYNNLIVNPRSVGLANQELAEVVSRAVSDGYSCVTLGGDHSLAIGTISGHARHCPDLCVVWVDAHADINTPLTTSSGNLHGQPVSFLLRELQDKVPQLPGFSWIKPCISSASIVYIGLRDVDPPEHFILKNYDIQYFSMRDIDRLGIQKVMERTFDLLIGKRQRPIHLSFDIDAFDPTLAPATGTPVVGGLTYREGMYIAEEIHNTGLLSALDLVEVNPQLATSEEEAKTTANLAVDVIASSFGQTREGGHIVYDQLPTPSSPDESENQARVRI
# [7] = molecular target: T4, Proteasome subunit beta (Trypanosoma cruzi) (UniProt O96673); experiment: Trypanosoma cruzi proteasome chymotrypsin-like activity (TcProtChymo) assay.; also: in the data most compounds retested in dose-response had high values; type: functional; conditions: 9.37 µM
# T4 sequence (whole entry): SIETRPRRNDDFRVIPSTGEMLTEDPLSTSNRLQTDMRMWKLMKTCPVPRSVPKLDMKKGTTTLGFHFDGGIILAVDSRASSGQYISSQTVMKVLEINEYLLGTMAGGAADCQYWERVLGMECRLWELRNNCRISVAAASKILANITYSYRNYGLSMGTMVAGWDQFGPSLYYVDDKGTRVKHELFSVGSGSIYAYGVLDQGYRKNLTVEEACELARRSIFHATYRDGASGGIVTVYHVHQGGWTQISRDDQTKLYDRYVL
# Homo sapiens = species on record: Homo sapiens; experiment: To identify inhibition of the IFN signalling (Jak-Stat) pathway via expression of an eGFP reporter gene under the control of an IFN-stimulated response element (ISRE) containing MxA promoter.; type: functional; conditions: 30 µM
# [8] = molecular target: Shiga toxin 2 (Escherichia coli O157:H7) (UniProt P09385+P09386); experiment: E. coli 0.157:H7 Shiga Toxin SOP - stx2 screening assay; type: functional; conditions: 30 µM
# [9] = molecular target: T5, Tyrosyl-tRNA synthetase, putative (Trypanosoma cruzi (strain CL Brener)) (UniProt Q4DSP6); experiment: Trypanosoma cruzi tyrosyl tRNA synthetase (TcYRS) _High Tyrosine SOP; type: functional; conditions: 30 µM; also: in the data most compounds retested in dose-response had high values
# T5 sequence (whole entry): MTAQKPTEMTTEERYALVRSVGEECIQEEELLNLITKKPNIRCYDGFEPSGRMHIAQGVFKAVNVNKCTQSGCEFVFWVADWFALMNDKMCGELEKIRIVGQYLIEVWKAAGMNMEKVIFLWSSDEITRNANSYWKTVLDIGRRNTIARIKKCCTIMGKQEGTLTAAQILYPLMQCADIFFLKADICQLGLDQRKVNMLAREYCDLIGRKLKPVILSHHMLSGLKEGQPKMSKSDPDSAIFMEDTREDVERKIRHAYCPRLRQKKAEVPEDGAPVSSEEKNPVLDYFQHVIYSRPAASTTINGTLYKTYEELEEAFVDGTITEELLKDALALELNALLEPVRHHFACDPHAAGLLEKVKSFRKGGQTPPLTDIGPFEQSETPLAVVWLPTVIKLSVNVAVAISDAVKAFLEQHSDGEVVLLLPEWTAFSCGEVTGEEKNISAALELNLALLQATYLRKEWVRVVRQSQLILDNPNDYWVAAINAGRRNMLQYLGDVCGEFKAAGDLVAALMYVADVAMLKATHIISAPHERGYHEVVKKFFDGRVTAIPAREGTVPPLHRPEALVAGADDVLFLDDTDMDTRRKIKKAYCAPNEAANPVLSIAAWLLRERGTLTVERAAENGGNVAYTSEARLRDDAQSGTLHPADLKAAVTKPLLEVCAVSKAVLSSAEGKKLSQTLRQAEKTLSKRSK
# [10] = molecular target: T5, Tyrosyl-tRNA synthetase, putative (Trypanosoma cruzi (strain CL Brener)); experiment: Trypanosoma cruzi tyrosyl tRNA synthetase (TcYRS) SOP; type: functional; conditions: 30 µM
# [11] = molecular target: Chromo domain-containing protein 1 (Saccharomyces cerevisiae (strain ATCC 204508 / S288c) (Baker's yeast)) (UniProt P32657); experiment: ScCHD-1 Enzyme Inhibition Assay; type: functional; conditions: 30 µM; also: in the data most compounds retested in dose-response had high values
# Chromo domain-containing protein 1 (Saccharomyces cerevisiae (strain ATCC 204508 / S288c) (Baker's yeast)), sequence (P32657 whole entry, the tested form may be a part): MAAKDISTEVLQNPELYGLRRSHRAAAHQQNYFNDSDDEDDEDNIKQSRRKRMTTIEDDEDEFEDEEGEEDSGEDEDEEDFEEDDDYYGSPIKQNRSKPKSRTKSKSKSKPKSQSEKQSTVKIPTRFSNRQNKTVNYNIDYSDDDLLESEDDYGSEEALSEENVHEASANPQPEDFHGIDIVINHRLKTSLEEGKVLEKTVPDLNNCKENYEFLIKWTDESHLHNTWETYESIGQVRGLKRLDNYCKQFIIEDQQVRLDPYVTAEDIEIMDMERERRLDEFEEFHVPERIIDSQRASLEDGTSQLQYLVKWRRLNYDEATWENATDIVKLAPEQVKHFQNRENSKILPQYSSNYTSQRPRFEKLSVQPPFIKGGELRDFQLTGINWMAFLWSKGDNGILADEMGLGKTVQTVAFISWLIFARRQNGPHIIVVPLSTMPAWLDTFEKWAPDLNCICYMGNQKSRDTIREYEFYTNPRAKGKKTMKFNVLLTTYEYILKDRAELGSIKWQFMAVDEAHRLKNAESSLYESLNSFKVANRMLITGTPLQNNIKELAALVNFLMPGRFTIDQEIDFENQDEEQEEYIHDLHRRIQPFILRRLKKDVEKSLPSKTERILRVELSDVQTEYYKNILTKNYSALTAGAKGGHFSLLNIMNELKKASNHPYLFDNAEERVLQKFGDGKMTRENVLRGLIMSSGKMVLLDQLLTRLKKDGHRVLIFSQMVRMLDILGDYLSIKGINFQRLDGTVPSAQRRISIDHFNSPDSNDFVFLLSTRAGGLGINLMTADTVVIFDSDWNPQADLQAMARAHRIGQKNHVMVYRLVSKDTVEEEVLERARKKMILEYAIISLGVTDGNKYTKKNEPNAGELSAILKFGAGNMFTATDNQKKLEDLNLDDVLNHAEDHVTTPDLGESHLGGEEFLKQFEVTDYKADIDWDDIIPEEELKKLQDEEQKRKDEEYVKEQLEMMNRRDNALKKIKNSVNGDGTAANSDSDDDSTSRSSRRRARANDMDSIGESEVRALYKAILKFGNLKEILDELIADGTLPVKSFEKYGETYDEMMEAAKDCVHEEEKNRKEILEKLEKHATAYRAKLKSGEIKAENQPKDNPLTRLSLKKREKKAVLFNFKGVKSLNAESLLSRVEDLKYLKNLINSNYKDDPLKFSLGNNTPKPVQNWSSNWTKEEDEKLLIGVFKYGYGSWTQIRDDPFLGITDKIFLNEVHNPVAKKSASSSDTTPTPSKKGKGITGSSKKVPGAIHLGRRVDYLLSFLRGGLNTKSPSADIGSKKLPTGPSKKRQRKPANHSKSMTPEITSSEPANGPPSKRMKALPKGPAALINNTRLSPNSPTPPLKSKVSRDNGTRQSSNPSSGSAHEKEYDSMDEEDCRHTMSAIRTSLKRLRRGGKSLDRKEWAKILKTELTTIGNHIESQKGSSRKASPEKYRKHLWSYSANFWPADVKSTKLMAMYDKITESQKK
SMILES,Percent Effect [1],Percent Effect [2],Percent Effect [3],Percent Effect [4],Percent Effect [5],Percent Effect (Trypanosoma cruzi),Percent Effect [6],Percent Effect [7],Percent Effect (Homo sapiens),Percent Effect [8],Percent Effect [9],Percent Effect [10],Percent Effect [11]
CN(Cc1cccnc1)[C@@H]1CN(CC2CC2)[C@@H]2CCCO[C@H]12,-1.86%,2.67%,3.49%,2.59%,2.23%,-4.05%,-57.2%,3.42%,-1.28%,-18%,2.08%,5%,-8.32%
CC(C)=CCN1C(=O)[C@H]2CC[C@@H]1CN(Cc1cccnc1N)C2,5.73%,4.17%,4.65%,1.92%,2%,-5.34%,3.53%,23.7%,7.39%,-25.3%,7.37%,2.56%,2.83%
COc1ccccc1OCC(=O)N1CCN(Cc2noc(C)n2)CC1,-5.45%,13.5%,3.51%,-4.95%,22%,5.96%,5.21%,6.09%,2.23%,3.27%,4.3%,13.6%,-7.11%
COCCN1CCC2(CCCN(c3ncccn3)C2)C1 (configuration not stated),-2.69%,2.67%,-4.34%,10.4%,2.96%,-2.17%,8.16%,4.32%,-7.02%,-6.31%,-1.06%,-3.85%,-4.53%
CC(Cc1c(F)cccc1F)NC(=O)Nc1cnn(CC(N)=O)c1 (configuration not stated),-4.08%,21.5%,-0.509%,-1.23%,-0.0747%,0.513%,-1.07%,19.7%,15%,-36.4%,3.12%,17.7%,-23.1%
c1ccc(CN2C[C@@H]3OCCN(CC4CCCO4)[C@@H]3C2)nc1 (some centres not stated),-4.3%,10.8%,-0.749%,-3.75%,1.76%,4.01%,15%,15.5%,22.6%,4.43%,7.57%,15.4%,-4.89%
c1cc(NC2CC3(CCN(Cc4cc[nH]n4)C3)C2)ncn1 (configuration not stated),-3.9%,-4.05%,-4.78%,5.87%,0.0436%,5.73%,-3.02%,2.18%,-4.19%,0.0104%,2.15%,3.9%,-8.87%
CC(=O)N1CCOCC2(CN(Cc3ccccn3)CCO2)C1 (configuration not stated),-4.37%,-2.67%,0.233%,-1.22%,-2.37%,4.25%,2.33%,9.74%,-30.1%,-6.22%,2.08%,2.5%,-3.93%
COc1ccc(-c2n[nH]cc2C2SCC(=O)Nc3[nH]ncc32)cc1 (configuration not stated),-3.63%,0%,0.479%,21.7%,3.15%,-3.41%,-17.8%,14.9%,16.2%,-3.31%,2.13%,7.79%,0.161%
